Drawing on PubChem BioAssay (EPA / NIEHS), this text covers outcome and AC50 for 22 molecules.

A short description of test [1]: TOX21_p53_BLA_p2_viability: Viability Assessment in the Tox21 HCT-116 p53 Agonism Beta-lactamase Assay, Phase 2 (AID 2283591).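 Further: actives lower the ATP signal meaning cytotoxicity.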 An outline of the steps: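 HCT-116 p53-bla cells (4000/well) rested 5 h at 37C, then received compounds in DMSO (217-fold dilution) for 16 h at 37C, 5% CO2. After the CCF4 read, CellTiter-Glo was added; ATP luminescence was read after 30 min at room temperature.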

For test [2], the target named is Cellular tumor antigen p53 (Homo sapiens) (UniProt P04637). As to the kind of experiment: TOX21_p53_BLA_p2_ratio: Tox21 HCT-116 p53 Agonism Beta-lactamase Assay, Ratio, Phase 2 (AID 2283592). An outline of the steps: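 First, HCT116 reporter cells settle for 5 h at 37C. Next, DMSO compound solutions are pinned in (217-fold dilution) and left 16 h. Finally, CCF4-AM substrate is loaded 2 h at room temperature and the 460/530 nm ratio read.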
Cellular tumor antigen p53 (Homo sapiens), sequence (P04637 whole entry, looked up): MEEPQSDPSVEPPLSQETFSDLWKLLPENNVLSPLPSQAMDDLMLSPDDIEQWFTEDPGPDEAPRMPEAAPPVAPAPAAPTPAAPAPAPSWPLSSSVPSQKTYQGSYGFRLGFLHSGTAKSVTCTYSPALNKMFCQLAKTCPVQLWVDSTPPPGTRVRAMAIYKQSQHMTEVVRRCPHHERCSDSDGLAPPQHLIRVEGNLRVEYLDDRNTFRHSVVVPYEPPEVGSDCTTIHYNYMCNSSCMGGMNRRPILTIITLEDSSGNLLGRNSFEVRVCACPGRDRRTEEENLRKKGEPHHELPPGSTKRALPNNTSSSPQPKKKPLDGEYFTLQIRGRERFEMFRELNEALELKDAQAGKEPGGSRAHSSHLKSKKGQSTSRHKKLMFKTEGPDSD

Test [3] is described as follows: TOX21_p53_BLA_p3_viability: Viability Assessment in the Tox21 HCT-116 p53 Agonism Beta-lactamase Assay, Phase 3 (AID 2283593).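 Further: cells exposed to compound for 16 h before reading.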 A digest of the protocol: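 HCT-116 cells (4000/well) rested 5 h at 37C, then got DMSO compounds by pin tool (217-fold dilution) for 16 h at 37C, 5% CO2. After the bla read, CellTiter-Glo was added and luminescence read at 30 min, room temperature.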

Test [4] deals with Cellular tumor antigen p53 (Homo sapiens) (UniProt P04637). In words: TOX21_p53_BLA_p3_ratio: Tox21 HCT-116 p53 Agonism Beta-lactamase Assay, Ratio, Phase 3 (AID 2283596). A digest of the protocol: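 Cells were seeded at 4000/well, rested 5 h at 37C, then dosed with DMSO compound solutions (217-fold dilution) for 16 h. CCF4-AM substrate was loaded for 2 h at room temperature, and the 460/530 nm emission ratio was fitted for gain of signal versus DMSO.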

Test [5] is described as follows: TOX21_p53_BLA_p4_viability: Viability Assessment in the Tox21 HCT-116 p53 Agonism Beta-lactamase Assay, Phase 4 (AID 2283597).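 Further: hits lower the luminescence signal meaning cytotoxicity.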 An outline of the steps:
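4000 HCT116 cells per well; 5 h attachment; compounds from DMSO, 217-fold dilution; 16 h at 37C. Then CCF4-AM, 2 h RT, followed by CellTiter-Glo, 30 min RT, luminescence. Decrease = cytotoxicity.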

Test [6] concerns the target Cellular tumor antigen p53 (Homo sapiens) (UniProt P04637). As to the kind of experiment: TOX21_p53_BLA_p5_ratio: Tox21 HCT-116 p53 Agonism Beta-lactamase Assay, Ratio, Phase 5 (AID 2283599). A digest of the protocol: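 HCT-116 cells carrying a p53-inducible beta-lactamase reporter were seeded at 4000 cells/well and dosed after 5 h with compound in DMSO (217-fold dilution). After 16 h at 37C, CCF4-AM substrate was added for 2 h, and the 460/530 nm emission ratio was scored as gain-of-signal versus DMSO.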

Test [7] is described as follows: TOX21_p53_BLA_p5_viability: Viability Assessment in the Tox21 HCT-116 p53 Agonism Beta-lactamase Assay, Phase 5 (AID 2283600). A digest of the protocol: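 Decreased CellTiter-Glo luminescence denotes lost viability. Exposure: 16 h at 37C, 5% CO2, with compounds from DMSO stocks diluted 217-fold in wells of 4000 cells.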
Test [8] concerns the target Cellular tumor antigen p53 (Homo sapiens) (UniProt P04637). As to the kind of experiment: TOX21_p53_BLA_p4_ratio: Tox21 HCT-116 p53 Agonism Beta-lactamase Assay, Ratio, Phase 4 (AID 2283601). A digest of the protocol: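 HCT116 cells carrying an inducible beta-lactamase reporter were plated at 4000 cells/well, rested 5 h, then exposed to compounds in DMSO (217-fold dilution) for 16 h at 37C. CCF4-AM substrate was loaded 2 h at room temperature; 460/530 nm emission ratio scored gain-of-signal versus DMSO.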

Records with an inconclusive call do not appear. Calls of active or inactive are those of the source. How the source made its calls: active means hit-call score of the fitted dose curve at least 0.9, where 1 is the maximum; inconclusive means response in the unintended direction; inactive means score below 0.9.

A word on the AC50: it is the concentration at which the activity in the assay is half-maximal. Regarding `COc1ccc2c(c1)OC(C)(C)C(c1ccccc1)C2c1ccc(OCCN2CCCC2)cc1` (stereo not drawn), the call in test [1] and in test [2] was inactive. The AC50 in test [3] is 35.3 µM (active); in test [4], 43.8 µM (active); in test [5] it was 43.5 µM (active); in test [6] it was 36.7 µM (active); in test [7], 33.5 µM (active).

On to `N/C(=N\N=Cc1ccc(Cl)cc1)NN=Cc1ccc(Cl)cc1`, for which the outcome in test [1], in test [2], in test [5], in test [6] and in test [7] was inactive. Also, the concentration at half-maximal activity (AC50) was 42.7 µM (active) in test [3] and 37.6 µM (active) in test [4].

For `CCN(CC)CCOc1ccc(Cc2ccccc2)cc1`, the AC50 in test [1] is 42.2 µM (active); in test [5] it was 33.8 µM (active). For the same molecule, the result in test [2], in test [3], in test [4], in test [6] and in test [7] was inactive.

With `Cc1cc(O)c2c(O)c3c(O)cccc3cc2c1`, the result in test [1], in test [2], in test [3], in test [4], in test [5] and in test [6] was inactive. Moreover, the outcome in test [7] was inactive.

On to `O=C1CCCCO1`, for which the result in test [1], in test [2], in test [3], in test [4], in test [5] and in test [6] was inactive. Also, the molecule was called inactive in test [7].

As to `CC(C)c1ccc2oc3nc(N)c(C(=O)O)cc3c(=O)c2c1`, the molecule was classed as inactive in test [1], in test [2], in test [3], in test [4], in test [5] and in test [6]. Moreover, the call in test [7] was inactive.

Take `Nc1cc(S(=O)(=O)O)ccc1O`: the result in test [1], in test [2], in test [3], in test [4], in test [5] and in test [6] was inactive.

Consider `CCCCOCCOCCOCCCC`, for which the result in test [1], in test [2], in test [3], in test [4], in test [5] and in test [6] was inactive. Also, the result in test [7] was inactive.

For `CC(C)(C)c1cc(CO)cc(C(C)(C)C)c1O`, the result in test [1], in test [2], in test [3], in test [4], in test [5] and in test [6] was inactive. Moreover, the call in test [7] was inactive.

With `Cc1cccc(CN2CCN(C(c3ccccc3)c3ccc(Cl)cc3)CC2)c1` (stereo not drawn), the molecule was called inactive in test [1], in test [2], in test [3], in test [4], in test [5] and in test [6]. Further, the molecule was classed as inactive in test [7].

As for `CO/N=C(\C(=O)N[C@@H]1C(=O)N2C(C(=O)O)=C(CSC(=O)c3ccco3)CS[C@H]12)c1csc(N)n1`, the molecule was classed as inactive in test [1], in test [2], in test [3], in test [4], in test [5] and in test [6]. Moreover, the call in test [7] was inactive.

For `S=C1NC=NC2N=CNC12` (stereo not drawn), the AC50 in test [1] was 2.15 µM (active); in test [2], 7.37 µM (active); in test [3], 2.33 µM (active); in test [4], 7.71 µM (active); in test [5], 2.3 µM (active); in test [6] it was 6.33 µM (active). For the same molecule, the AC50 in test [8] was 8.02 µM (active). Also, the molecule was classed as inactive in test [7].

Consider `CCCCCCCC[N+](CCCCCCCC)(CCCCCCCC)CCCCCCCC`, for which the AC50 in test [1] was 18.9 µM (active); in test [2], 54.8 µM (active); in test [3], 29.3 µM (active); in test [4], 56.2 µM (active); in test [5] it was 36.2 µM (active); in test [6] it was 64.1 µM (active). In addition, the values for the half-maximal activity concentration (AC50) in test [7] and in test [8] were 34 µM (active) and 64.5 µM (active), respectively.

Take `CCn1cc(C(=O)O)c(=O)c2cc(F)c(N3CCNC(C)C3)c(F)c21` (stereo not drawn): the outcome in test [1], in test [2], in test [3], in test [4], in test [5] and in test [6] was inactive. The outcome in test [7] and in test [8] was inactive.

Turning to `CO[C@H]1/C=C/O[C@@]2(C)Oc3c(C)c(O)c4c(O)c(cc(O)c4c3C2=O)NC(=O)/C(C)=C\C=C\[C@H](C)[C@H](O)[C@@H](C)[C@@H](O)[C@@H](C)[C@H](OC(C)=O)[C@@H]1C`, the call in test [1], in test [2], in test [3], in test [4], in test [5] and in test [6] was inactive. The molecule was classed as inactive in test [7] and in test [8].

For the molecule `CC1(S(=O)(=O)O)CC(=O)c2ccccc2C1=O` (stereo not drawn), the call in test [1], in test [3], in test [5], in test [7] and in test [8] was inactive. Besides, the values for the half-maximal activity concentration (AC50) in test [2], in test [4] and in test [6] were 34.5 µM (active), 43.4 µM (active) and 36.7 µM (active), respectively.

In the case of `CO[C@@H]1[C@@H](O[C@@H]2O[C@H](C)[C@@H](O[C@H]3C[C@@](C)(O)[C@@H](OC(=O)CC(C)C)[C@H](C)O3)[C@H](N(C)C)[C@H]2O)[C@@H](CC=O)C[C@@H](C)C(=O)/C=C/C2OC2C[C@@H](C)OC(=O)C[C@H]1OC(C)=O` (stereo partly drawn), the molecule was called inactive in test [1], in test [2], in test [3], in test [4], in test [5] and in test [6]. In addition, the molecule was called inactive in test [7] and in test [8].

Take `Nc1nc(Cl)nc2c1ncn2[C@@H]1O[C@H](CO)[C@@H](O)[C@@H]1F`: the result in test [1], in test [3], in test [5] and in test [7] was inactive. Also, the AC50 is 0.119 µM (active) in test [2], 0.117 µM (active) in test [4], 0.112 µM (active) in test [6] and 0.155 µM (active) in test [8].

Take `CCCCCCCCCCCC(=O)N(CCO)CCO`: the molecule was classed as inactive in test [1], in test [2], in test [3], in test [4], in test [5] and in test [6]. The molecule was classed as inactive in test [7].

Turning to `C[C@]12O[C@H](C[C@]1(O)CO)n1c3ccccc3c3c4c(c5c6ccccc6n2c5c31)CNC4=O`, the half-maximal activity concentration (AC50) in test [1] was 1.06 µM (active); in test [2], 0.0434 µM (active); in test [3], 1.13 µM (active); in test [4], 0.0715 µM (active); in test [5] it was 2.24 µM (active); in test [6], 0.0787 µM (active). Also, the half-maximal activity concentration (AC50) in test [8] is 0.0528 µM (active). In addition, the result in test [7] was inactive.

Regarding `CCCC(C(=O)OCCN(CC)CC)(c1ccccc1)c1ccccc1`, the outcome in test [1], in test [2], in test [3], in test [4], in test [6] and in test [7] was inactive. Besides, the outcome in test [8] was inactive. Moreover, in test [5], the half-maximal activity concentration (AC50) was 31.2 µM (active).

Consider `COc1c(C)c2c(c(O)c1C/C=C(\C)CCC(=O)O)C(=O)OC2`, for which the result in test [1], in test [3] and in test [7] was inactive. The AC50 is 0.0608 µM (active) in test [2]; 0.102 µM (active) in test [4]; 0.224 µM (active) in test [5]; 0.127 µM (active) in test [6]; 0.091 µM (active) in test [8].
